The text below walks through data of PubChem BioAssay.

Assay [1] can be described thus: antimalarial activity against Dd2 strain (AID 2302;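 active = growth inhibition above 50% at the single 2 µM test dose, taken to imply half-maximal potency below 2 µM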;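 note: 0% = DMSO untreated growth and 100% = chloroquine plus artemisinin killed control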). The note with it: P. falciparum Dd2 in RBCs, LDH growth readout, 72 h; at 2 µM; stronger effect = higher value.
Assay [2] in a line: human hepatoma cell viability loss – ATP luminescence, cytotoxicity control for P. falciparum antimalarial project, primary screen (AID 2303;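 active = inhibition above 50%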;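 note: 0% = DMSO wells and 100% = digitonin-killed cells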). The note with it: HepG2 viability, 24-48 h, at 10 µM, stronger effect = higher value.
Assay [3] deals with L-lactate dehydrogenase (Plasmodium falciparum (isolate CDC / Honduras)) (UniProt Q27743). The assay is described as follows: PfLDH activity inhibition – cell lysate, 3D7 strain, counter-screen for P. falciparum growth inhibition project (AID 2304).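 Note: 0% = vehicle and 100% = reference inhibitor.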 The note with it: P. falciparum 3D7 crude extract, LDH APAD/NBT absorbance; at 2 µM; stronger effect = higher value.
Assay [4] can be described thus: inhibition of 3D7 malaria parasite growth – strain 3D7 (AID 2306).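 Note: 0% = DMSO wells and 100% = chloroquine plus artemisinin control wells.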 Conditions: P. falciparum 3D7 erythrocytic growth, LDH absorbance, 72 h; at 2 µM; stronger effect = higher value.
The target in assay [5] is Calcium-dependent protein kinase 1 (Plasmodium falciparum (isolate 3D7)) (UniProt P62344). As to the kind of experiment: PfCDPK1 kinase inhibitors, biochemical, TCAMS library (AID 1159585; cut-off not given, nearly all actives have IC50 up to about 0.98 µM;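 note: inhibitors leave more ATP so luminescence rises with inhibition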). The note with it: recombinant PfCDPK1, Kinase-Glo ATP depletion luminescence. A general note: Kinase-Glo reads ATP consumption through a luciferase reaction.
Assay [6] has as its target Plasmodium falciparum protein kinase 6 (PK6, PF3D7_1337100) (UniProt Q8IDW1). The assay is described as follows: PfPK6 kinase inhibitors, biochemical, TCAMS library (AID 1159586). Conditions: recombinant PfPK6, Kinase-Glo ATP depletion luminescence.
Assay [7] deals with Protein kinase 7 (PK7), Plasmodium falciparum 3D7 (PF3D7_0213400) (UniProt Q7YTF7). The assay is described as follows: inhibition of Plasmodium PK7 catalytic activity – biochemical, TCAMS antimalarial set, Kinase-Glo luminescence (AID 1159587). Conditions: recombinant PfPK7, Kinase-Glo ATP depletion luminescence.
Assay [8] concerns the target Calcium-dependent protein kinase 4 (Plasmodium falciparum (isolate 3D7)) (UniProt Q8IBS5). The assay is described as follows: PfCDPK4 kinase inhibitors, biochemical, TCAMS library (AID 1159588; cut-off not given, nearly all actives have IC50 up to about 0.91 µM). The note with it: recombinant PfCDPK4, Kinase-Glo ATP depletion luminescence.
Assay [9] relates to Aerobactin synthetase IucA (Klebsiella pneumoniae). The assay is described as follows: inhibition of K. pneumoniae IucA enzyme – biochemical, Tocris library, absorbance (AID 1345561).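 Note: 100% = enzyme without compound and 0% = no enzyme.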 Conditions: purified IucA enzyme assay, absorbance (OD) read-out; stronger effect = lower value;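 tested at 8 µM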.
A short description of assay [10]: viability loss with induced miR-34 in A549 – imaging, A549 dox-inducible miR-34, nuclei and caspase counts, primary screen (AID 1347080;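 active = compounds whose cell count with miR-34 switched on is under 0.7 times the count with it off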). Conditions: A549 miR-34 inducible, Hoechst nuclei count, 48 h.
A short description of assay [11]: galactose survival enhancers in mitochondrial complex I cybrids – cell-based, galactose medium, ATP luminescence, primary screen (AID 1645843;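 active = z-score of at least 1.8 in each of two replicates, scored against plate mean and spread of sample wells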;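 note: positive z means more ATP and so rescue of galactose-driven cybrid death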). Conditions: complex I mutant cybrid cells, 72 h, stronger effect = higher value.

For part of these data: Potency and affinity values are given separately. The source made the active and inactive calls. Unless noted, the rule behind the calls is not given here.

Sequence of Calcium-dependent protein kinase 4 (Plasmodium falciparum (isolate 3D7)) (Q8IBS5 whole entry, looked up): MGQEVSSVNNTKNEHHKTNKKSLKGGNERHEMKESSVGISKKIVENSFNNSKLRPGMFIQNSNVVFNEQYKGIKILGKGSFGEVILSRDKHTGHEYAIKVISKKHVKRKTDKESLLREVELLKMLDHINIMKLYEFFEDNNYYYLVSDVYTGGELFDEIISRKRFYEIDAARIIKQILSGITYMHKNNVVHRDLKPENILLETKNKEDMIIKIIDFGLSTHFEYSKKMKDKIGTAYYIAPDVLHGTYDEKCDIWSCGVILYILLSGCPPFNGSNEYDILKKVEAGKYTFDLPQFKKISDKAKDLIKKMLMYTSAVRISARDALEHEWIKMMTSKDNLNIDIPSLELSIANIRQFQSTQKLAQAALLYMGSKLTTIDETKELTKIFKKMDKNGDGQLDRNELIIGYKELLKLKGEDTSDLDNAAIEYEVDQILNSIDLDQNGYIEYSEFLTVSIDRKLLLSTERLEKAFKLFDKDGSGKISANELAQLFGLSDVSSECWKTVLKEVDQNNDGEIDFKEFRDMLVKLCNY
Sequence of Protein kinase 7 (PK7), Plasmodium falciparum 3D7 (PF3D7_0213400) (Q7YTF7 1-343): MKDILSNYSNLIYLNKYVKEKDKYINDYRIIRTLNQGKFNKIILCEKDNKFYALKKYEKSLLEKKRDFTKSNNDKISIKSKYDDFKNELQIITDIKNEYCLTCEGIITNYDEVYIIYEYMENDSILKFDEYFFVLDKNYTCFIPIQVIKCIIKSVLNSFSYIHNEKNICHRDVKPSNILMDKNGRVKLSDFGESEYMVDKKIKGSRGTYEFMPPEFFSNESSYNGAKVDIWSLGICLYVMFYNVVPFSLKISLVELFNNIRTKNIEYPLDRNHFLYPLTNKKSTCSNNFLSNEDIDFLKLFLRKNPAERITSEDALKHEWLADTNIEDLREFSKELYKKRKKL
Sequence of L-lactate dehydrogenase (Plasmodium falciparum (isolate CDC / Honduras)) (Q27743 whole entry, looked up): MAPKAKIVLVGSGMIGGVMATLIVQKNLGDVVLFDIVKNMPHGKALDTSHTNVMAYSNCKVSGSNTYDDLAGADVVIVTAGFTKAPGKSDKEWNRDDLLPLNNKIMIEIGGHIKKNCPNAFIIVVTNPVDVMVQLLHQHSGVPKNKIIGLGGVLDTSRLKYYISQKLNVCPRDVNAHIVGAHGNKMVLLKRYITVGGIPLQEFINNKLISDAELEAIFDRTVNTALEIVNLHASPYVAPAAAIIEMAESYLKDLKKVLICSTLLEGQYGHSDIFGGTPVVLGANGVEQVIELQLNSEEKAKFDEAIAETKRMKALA
Sequence of Calcium-dependent protein kinase 1 (Plasmodium falciparum (isolate 3D7)) (P62344 whole entry, looked up): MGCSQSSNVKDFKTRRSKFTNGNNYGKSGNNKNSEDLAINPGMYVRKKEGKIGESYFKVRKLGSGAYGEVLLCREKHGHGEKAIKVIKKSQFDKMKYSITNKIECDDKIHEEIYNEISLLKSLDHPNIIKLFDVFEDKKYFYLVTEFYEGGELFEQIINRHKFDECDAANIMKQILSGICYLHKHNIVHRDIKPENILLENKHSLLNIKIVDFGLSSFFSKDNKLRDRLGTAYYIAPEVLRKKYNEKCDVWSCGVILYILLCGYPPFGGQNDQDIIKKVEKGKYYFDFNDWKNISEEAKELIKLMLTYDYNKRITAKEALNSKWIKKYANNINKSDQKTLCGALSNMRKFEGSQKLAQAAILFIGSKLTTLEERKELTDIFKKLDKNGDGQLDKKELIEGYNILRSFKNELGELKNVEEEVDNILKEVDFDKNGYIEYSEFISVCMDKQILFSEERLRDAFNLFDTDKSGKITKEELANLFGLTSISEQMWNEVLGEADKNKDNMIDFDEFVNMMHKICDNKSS
Sequence of Plasmodium falciparum protein kinase 6 (PK6, PF3D7_1337100) (Q8IDW1 1-305): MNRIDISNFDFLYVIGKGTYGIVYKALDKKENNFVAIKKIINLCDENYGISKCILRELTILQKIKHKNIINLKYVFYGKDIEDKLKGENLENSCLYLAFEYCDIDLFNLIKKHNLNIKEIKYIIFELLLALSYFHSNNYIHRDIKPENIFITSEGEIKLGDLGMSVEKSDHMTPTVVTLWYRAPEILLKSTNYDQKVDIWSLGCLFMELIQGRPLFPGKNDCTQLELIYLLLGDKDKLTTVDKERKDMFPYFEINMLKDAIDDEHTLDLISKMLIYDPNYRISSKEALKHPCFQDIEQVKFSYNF

With `CN1CCC(NCc2ccc(-c3ccc(S(=O)(=O)NC4CCC4)s3)cc2)CC1`, the growth inhibition in assay [1] is 31% (inactive); in [4] it was 92% (active). Moreover, the inhibition (commonly the drop in the measured response relative to a control, in per cent) in assay [2] is 31% (inactive); in assay [3], 1% (inactive). Moreover, the result in assay [5], in assay [6], in [7] and in assay [8] was inactive.

With `O=C(/C=C/c1ccc(Cl)c(Cl)c1)NC1CCC(CN2CCC(c3c[nH]c4ccncc34)CC2)CC1` (stereo not drawn), the values for the growth inhibition in assay [1] and in assay [4] were 96% (active) and 100% (active), respectively. Moreover, the inhibition was 16% (inactive) in assay [2] and -1% (inactive) in assay [3]. Further, the result in assay [5], in [6], in [7] and in assay [8] was inactive.

For `CC(C)Oc1ccc2c(c1)OC(c1ccccc1)(C(F)(F)F)NC2=O` (stereo not drawn), the growth inhibition in assay [1] was 98% (active); in [4], 101% (active). Besides, the values for the inhibition in [2] and in assay [3] were -6% (inactive) and -2% (inactive), respectively. For the same compound, the outcome in [5], in assay [6], in [7] and in assay [8] was inactive.

Turning to `CS(=O)(=O)CCNCc1nc(-c2ccc3ncnc(Nc4ccc(OCc5cccc(F)c5)c(Cl)c4)c3c2)cs1`, the growth inhibition in [1] is 34% (inactive); in assay [4] it was 98% (active). The inhibition in assay [2] was 8% (inactive); in assay [3], -3% (inactive). Moreover, the result in assay [5], in assay [6], in assay [7] and in assay [8] was inactive. The remaining activity (in general, the signal under treatment as a percentage of the control signal) in [9] is 122% (inactive). Further, the fold change in assay [10] (stronger effect = lower value, cell number ratio, induced over uninduced) was 0.987 (inactive); in assay [10] (measured here: relative caspase fold change +Dox/-Dox), 0.867. Moreover, the cell count in assay [10] (measured here: total cells with miR-34 induction, stronger effect = lower value) was 7720; in [10] (measured here: total cells without miR-34 induction), 7820. The z-score in assay [11] is -0.46 (inactive).

Take `CCCc1cn2c3c(cc(C(=O)N[C@@H](Cc4ccccc4)[C@H](O)CNC4CCCCC4)cc13)N(CC)S(=O)(=O)CC2`: the growth inhibition in [1] and in [4] was 98% (active) throughout. For the same compound, the inhibition in assay [2] is 2% (inactive); in assay [3], -2% (inactive). For the same compound, the outcome in assay [5], in [6], in assay [7] and in assay [8] was inactive.

Take `CS(=O)(=O)c1ccc(CNCc2cccc(-c3cccc(-c4nc5ccc(F)cc5[nH]4)c3)c2)cc1`: the growth inhibition was 84% (active) in assay [1] and 102% (active) in [4]. The inhibition is 11% (inactive) in assay [2] and -3% (inactive) in assay [3]. The result in assay [5], in assay [6], in assay [7] and in [8] was inactive.

Take `Cc1cccc2[nH]c(-c3ccc(-c4ccc(CN5CCCCC5CO)cc4)cc3)nc12` (stereo not drawn): the results for the growth inhibition in assay [1] and in assay [4] were 76% (active) and 100% (active), respectively. For the same compound, the inhibition in [2] is 32% (inactive); in assay [3], 1% (inactive). The outcome in assay [5], in [6], in [7] and in [8] was inactive.

On to `Cc1[nH]c(C)c(-c2ccc(CCc3ccc(N)cc3)cc2)c(=O)c1Cl`, for which the growth inhibition in [1] and in assay [4] was 97% (active) throughout. Further, the inhibition in assay [2] was 2% (inactive); in assay [3] it was 5% (inactive). Also, the result in [5], in assay [6], in [7] and in assay [8] was inactive.

Consider `CCc1cc(I)c2c(c1)C(NCCCNc1cc(=O)c3ccccc3[nH]1)CCN2` (stereo not drawn), for which the growth inhibition is 32% (inactive) in [1] and 89% (active) in assay [4]. Moreover, the inhibition was 19% (inactive) in assay [2] and -1% (inactive) in assay [3]. Also, the outcome in [5], in [6], in [7] and in assay [8] was inactive.

With `CCc1cn(CC(=O)N(CCOc2ccc(-c3ccc(C(F)(F)F)cc3)cc2)CCN(CC)CC)c(SCc2ccc(F)cc2)nc1=O`, the growth inhibition in assay [1] is 29% (inactive); in [4], 95% (active). Moreover, the figures for the inhibition in [2] and in assay [3] were 46% (inactive) and -3% (inactive), respectively. Besides, the outcome in assay [5], in [6], in assay [7] and in assay [8] was inactive.

On to `Cc1cccc2[nH]c(-c3ccc(-c4cccc(NC(=O)NCc5cccc(F)c5)c4)cc3)nc12`, for which the growth inhibition in [1] is 5% (inactive); in assay [4] it was 94% (active). In addition, the values for the inhibition in [2] and in assay [3] were 27% (inactive) and 6% (inactive), respectively. The result in [5], in assay [6], in assay [7] and in [8] was inactive.

For `COc1ccc2ncc(F)c(CCN3CCC(CNC(=O)C(=O)c4c[nH]c5ccccc45)CC3)c2n1`, the growth inhibition in [1] is 99% (active); in assay [4], 103% (active). The inhibition in assay [2] is 48% (inactive); in assay [3], -6% (inactive). The result in [5], in [6], in assay [7] and in [8] was inactive.

For `CC(CN(C)C)C(=O)Nc1ccc(-c2cccc(-c3nc4ccccc4[nH]3)c2)cc1` (stereo not drawn), the growth inhibition in [1] was 57% (active); in assay [4], 99% (active). For the same compound, the inhibition in [2] was 68% (active); in [3], 4% (inactive). Moreover, the result in assay [5], in assay [6], in [7] and in assay [8] was inactive.

As for `O=C(NC1CC1)c1cnc(N2CCCC(c3ccccc3)C2)c(Cl)c1` (stereo not drawn), the growth inhibition in assay [1] was 94% (active); in [4], 95% (active). Also, the inhibition was 6% (inactive) in assay [2] and -3% (inactive) in assay [3]. For the same compound, the result in [5], in assay [6], in assay [7] and in assay [8] was inactive.

As for `O=C(Nc1ccc2c(c1)CCN2C1CCN(Cc2cccc3cc[nH]c23)C1)c1ccco1` (stereo not drawn), the growth inhibition in [1] was 86% (active); in assay [4] it was 88% (active). Further, the inhibition in assay [2] was -1% (inactive); in [3], 2% (inactive). In addition, the outcome in [5], in assay [6], in assay [7] and in [8] was inactive.

In the case of `COc1ccc(NC(=O)C2CCN(CCCCCNC(=O)/C=C/c3ccc(Cl)c(Cl)c3)CC2)cc1`, the values for the growth inhibition in assay [1] and in [4] were -4% (inactive) and 98% (active), respectively. Moreover, the inhibition was 26% (inactive) in [2] and 6% (inactive) in assay [3]. Moreover, the result in [5], in assay [6], in [7] and in assay [8] was inactive.

Consider `Cc1cc(NCC2CCN(CC3CCCCC3)C2)nc(Nc2ccc(Br)cc2)n1` (stereo not drawn), for which the values for the growth inhibition in assay [1] and in assay [4] were 78% (active) and 101% (active), respectively. Further, the results for the inhibition in assay [2] and in [3] were -2% (inactive) and 0% (inactive), respectively. The outcome in assay [5], in assay [6], in assay [7] and in [8] was inactive.

For the compound `CCN(CC)C(=NCCCCCCN=C(NC(N)=NCc1cccc(Cl)c1)N(CC)CC)NC(N)=NCc1cccc(Cl)c1`, the growth inhibition in [1] and in assay [4] was 99% (active) in each case. Further, the inhibition is 17% (inactive) in assay [2] and -8% (inactive) in [3]. In addition, the outcome in [5], in assay [6], in assay [7] and in assay [8] was inactive.

For the compound `NC1=NC(c2ccccc2)(c2ccccc2)C(=O)N1CC1CCC1`, the growth inhibition is 74% (active) in assay [1] and 96% (active) in assay [4]. Besides, the inhibition is 17% (inactive) in [2] and 3% (inactive) in assay [3]. Further, the outcome in assay [5], in assay [6], in [7] and in assay [8] was inactive.

Take `Cc1cc(-c2ccc(O)c(CNC3CCCCC3)c2)cnc1N`: the growth inhibition in assay [1] was 100% (active); in assay [4] it was 102% (active). In addition, the inhibition in assay [2] was 27% (inactive); in assay [3], -4% (inactive). The outcome in assay [5], in [6], in assay [7] and in [8] was inactive.

Regarding `O=C(NC1CC1)c1ccc(Cn2c(SCc3cccc(Cl)c3)nc3ccccc3c2=O)cc1`, the growth inhibition in assay [1] is 70% (active); in assay [4], 90% (active). Moreover, the values for the inhibition in assay [2] and in assay [3] were 2% (inactive) and 1% (inactive), respectively. Also, the outcome in assay [5], in [6], in [7] and in [8] was inactive.

`CN(C)CCCN(C)C(=O)c1cc2cc(-c3ccccc3)ccc2n1S(=O)(=O)c1ccccc1`: the figures for the growth inhibition in assay [1] and in assay [4] were 66% (active) and 98% (active), respectively. Also, the inhibition in assay [2] is 29% (inactive); in assay [3], -1% (inactive). The outcome in assay [5], in [6], in assay [7] and in assay [8] was inactive.

As for `O=C(Nc1cccc(CN2CCN(Cc3ccc(O)cc3)CC2)c1)c1ccc(Cl)c(Cl)c1`, the growth inhibition in assay [1] is 95% (active); in [4] it was 102% (active). The values for the inhibition in assay [2] and in assay [3] were 30% (inactive) and 2% (inactive), respectively. The outcome in [5], in assay [6], in [7] and in assay [8] was inactive.

Turning to `Cc1nc2ccccc2c(=O)n1NCc1ccc(Cl)c(Cl)c1`, the growth inhibition in [1] is 92% (active); in [4], 96% (active). Besides, the inhibition in [2] is 12% (inactive); in [3], 0% (inactive). Also, the result in [5], in [6], in assay [7] and in assay [8] was inactive.
